Laboratory results taken from ChEMBL document CHEMBL1961873, “Compounds: GSK PKIS; Assays: Nanosyn kinase panel” (2012).

Legend:
[1] = target: RAC-alpha serine/threonine-protein kinase (Homo sapiens) (UniProt P31749); conditions: at 0.1 µM
[2] = target: RAC-alpha serine/threonine-protein kinase (Homo sapiens) (UniProt P31749); conditions: at 1 µM
[3] = target: RAC-beta serine/threonine-protein kinase (Homo sapiens) (UniProt P31751); conditions: at 0.1 µM
[4] = target: RAC-beta serine/threonine-protein kinase (Homo sapiens) (UniProt P31751); conditions: at 1 µM
[5] = target: RAC-gamma serine/threonine-protein kinase (Homo sapiens) (UniProt Q9Y243); conditions: at 0.1 µM
[6] = target: RAC-gamma serine/threonine-protein kinase (Homo sapiens) (UniProt Q9Y243); conditions: at 1 µM
[7] = target: G protein-coupled receptor kinase 6 (Homo sapiens) (UniProt P43250); conditions: at 0.1 µM
[8] = target: G protein-coupled receptor kinase 6 (Homo sapiens) (UniProt P43250); conditions: at 1 µM
[9] = target: T1, Rhodopsin kinase GRK7 (Homo sapiens) (UniProt Q8WTQ7); conditions: at 0.1 µM
T1 sequence (whole entry): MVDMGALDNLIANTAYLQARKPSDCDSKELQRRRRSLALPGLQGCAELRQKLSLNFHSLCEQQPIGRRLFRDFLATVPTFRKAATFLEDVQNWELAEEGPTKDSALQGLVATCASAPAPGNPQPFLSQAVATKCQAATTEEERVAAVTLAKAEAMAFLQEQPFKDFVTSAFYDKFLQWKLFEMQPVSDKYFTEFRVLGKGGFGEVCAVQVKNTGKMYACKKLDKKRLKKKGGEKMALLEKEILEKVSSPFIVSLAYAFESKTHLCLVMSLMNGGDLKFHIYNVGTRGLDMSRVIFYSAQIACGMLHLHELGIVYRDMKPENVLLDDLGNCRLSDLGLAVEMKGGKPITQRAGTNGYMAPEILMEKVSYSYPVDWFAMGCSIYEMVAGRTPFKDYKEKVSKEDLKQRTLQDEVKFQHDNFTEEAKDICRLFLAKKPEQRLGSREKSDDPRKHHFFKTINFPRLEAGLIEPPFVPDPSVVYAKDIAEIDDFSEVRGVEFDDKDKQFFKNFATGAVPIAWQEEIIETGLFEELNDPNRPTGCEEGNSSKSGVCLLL

[10] = target: T1, Rhodopsin kinase GRK7 (Homo sapiens); conditions: at 1 µM

Sequence of G protein-coupled receptor kinase 6 (Homo sapiens) (P43250 whole entry, looked up): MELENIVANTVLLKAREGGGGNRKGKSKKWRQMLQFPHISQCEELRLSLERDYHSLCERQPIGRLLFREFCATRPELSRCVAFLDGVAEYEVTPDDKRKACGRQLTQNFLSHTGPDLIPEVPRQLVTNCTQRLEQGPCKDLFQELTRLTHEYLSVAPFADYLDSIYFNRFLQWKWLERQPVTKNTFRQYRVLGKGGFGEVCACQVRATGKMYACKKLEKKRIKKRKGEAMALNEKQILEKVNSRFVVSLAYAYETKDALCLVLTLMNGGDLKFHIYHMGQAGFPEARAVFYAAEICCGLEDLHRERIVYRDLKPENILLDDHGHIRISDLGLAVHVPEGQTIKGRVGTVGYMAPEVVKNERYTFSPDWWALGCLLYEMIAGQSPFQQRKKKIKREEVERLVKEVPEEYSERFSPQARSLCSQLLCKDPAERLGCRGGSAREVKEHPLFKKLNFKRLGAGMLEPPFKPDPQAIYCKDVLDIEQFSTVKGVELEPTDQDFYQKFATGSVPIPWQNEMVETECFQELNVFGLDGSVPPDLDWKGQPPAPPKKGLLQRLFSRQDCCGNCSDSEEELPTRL
Sequence of RAC-alpha serine/threonine-protein kinase (Homo sapiens) (P31749 whole entry): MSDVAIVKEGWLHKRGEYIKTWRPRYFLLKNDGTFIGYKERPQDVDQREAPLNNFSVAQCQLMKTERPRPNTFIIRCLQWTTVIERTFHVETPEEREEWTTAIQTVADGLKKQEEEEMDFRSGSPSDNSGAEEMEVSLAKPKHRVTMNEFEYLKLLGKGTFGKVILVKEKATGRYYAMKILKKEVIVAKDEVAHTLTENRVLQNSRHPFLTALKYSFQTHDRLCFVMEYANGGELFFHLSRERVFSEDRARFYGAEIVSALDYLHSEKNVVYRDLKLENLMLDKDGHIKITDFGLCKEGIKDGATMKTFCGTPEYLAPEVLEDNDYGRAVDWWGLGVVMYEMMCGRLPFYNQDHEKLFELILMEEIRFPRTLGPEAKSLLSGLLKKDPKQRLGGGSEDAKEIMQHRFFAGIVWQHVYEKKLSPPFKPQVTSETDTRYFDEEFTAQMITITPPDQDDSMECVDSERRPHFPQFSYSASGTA
Sequence of RAC-gamma serine/threonine-protein kinase (Homo sapiens) (Q9Y243 whole entry): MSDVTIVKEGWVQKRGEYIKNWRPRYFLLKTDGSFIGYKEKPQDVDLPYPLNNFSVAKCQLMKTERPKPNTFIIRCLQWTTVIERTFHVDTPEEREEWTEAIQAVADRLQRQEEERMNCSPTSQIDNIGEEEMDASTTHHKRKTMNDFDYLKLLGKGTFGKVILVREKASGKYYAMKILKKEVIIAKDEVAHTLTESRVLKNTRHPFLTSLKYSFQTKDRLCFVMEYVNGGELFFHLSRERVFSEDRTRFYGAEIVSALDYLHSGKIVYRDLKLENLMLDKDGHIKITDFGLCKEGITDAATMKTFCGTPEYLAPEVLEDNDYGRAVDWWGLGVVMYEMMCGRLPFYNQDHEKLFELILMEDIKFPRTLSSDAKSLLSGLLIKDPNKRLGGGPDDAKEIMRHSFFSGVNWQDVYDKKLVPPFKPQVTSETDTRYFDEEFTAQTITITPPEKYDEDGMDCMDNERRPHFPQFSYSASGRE
Sequence of RAC-beta serine/threonine-protein kinase (Homo sapiens) (P31751 whole entry): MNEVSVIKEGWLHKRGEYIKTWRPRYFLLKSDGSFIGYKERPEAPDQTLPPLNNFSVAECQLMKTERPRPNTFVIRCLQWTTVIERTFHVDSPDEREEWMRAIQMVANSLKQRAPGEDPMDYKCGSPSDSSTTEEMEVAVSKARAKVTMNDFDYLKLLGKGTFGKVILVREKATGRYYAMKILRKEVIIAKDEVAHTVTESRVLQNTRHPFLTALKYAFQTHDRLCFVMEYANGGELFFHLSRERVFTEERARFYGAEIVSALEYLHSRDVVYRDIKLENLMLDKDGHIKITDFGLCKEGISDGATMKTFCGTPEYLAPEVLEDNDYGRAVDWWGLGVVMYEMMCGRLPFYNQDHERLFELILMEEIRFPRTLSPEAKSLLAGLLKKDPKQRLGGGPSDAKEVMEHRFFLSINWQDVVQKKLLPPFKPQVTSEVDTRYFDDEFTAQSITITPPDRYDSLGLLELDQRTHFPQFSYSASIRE

Row | Compound | inhibition [1] [%] | inhibition [2] [%] | inhibition [3] [%] | inhibition [4] [%] | inhibition [5] [%] | inhibition [6] [%] | inhibition [7] [%] | inhibition [8] [%] | inhibition [9] [%] | inhibition [10] [%]
1 | CCOc1nccc2c1nc(-c1nonc1N)n2CC | 0.82 | 1.86 | 1.97 | 1.44 | 0.46 | 1.25 | 4.85 | 18.1 | 3.99 | 8.26
2 | CCS(=O)(=O)c1ccc(OC)c(Nc2nccc(N(C)c3ccc4c(C)n[nH]c4c3)n2)c1 | 1.44 | 1.19 | 1.01 | 2.53 | 0.55 | 2.78 | -0.58 | 1.67 | 9.6 | 1.83
3 | Nc1ccc(C#Cc2cncnc2Nc2ccc(OCc3cccc(F)c3)c(Cl)c2)cc1 | 0.15 | 1.42 | 1.06 | 1.24 | 0.3 | 2.19 | 0.63 | 0.83 | 5.58 | 1.26
4 | COc1cc2ncnc(Nc3ccc4c(cnn4Cc4ccccc4)c3)c2cc1OC | -0.49 | 0.77 | 0.99 | 1 | 0.08 | 2.09 | -0.46 | 2.17 | 9.43 | 2.89
5 | O=C(Nc1ccc(Oc2ccc3[nH]c(NC(=O)c4ccco4)nc3c2)cc1)Nc1cc(C(F)(F)F)ccc1F | -3.62 | -0.4 | -3.05 | -2.64 | -3.47 | -4.94 | 0.72 | -4.1 | -0.48 | -4.51
6 | C[C@@H](Oc1cc(-n2cnc3ccc(OCC4CCN(C)CC4)cc32)sc1C(N)=O)c1ccccc1C(F)(F)F | -0.94 | -1.34 | -1.9 | -0.71 | -1.91 | 1.79 | -1.55 | -1.03 | 2.15 | -2.25
7 | N#Cc1c(NC(=O)c2ccccc2F)sc2c1CCCC2 | -0.97 | -1.21 | -1.71 | -1.01 | -1.05 | -0.44 | 1.29 | 2.2 | 2.28 | -1.97
8 | Cc1ccc2c(-c3ccnc(Nc4ccc5c(c4)OCCO5)n3)c(-c3ccc(C(F)(F)F)cc3)nn2n1 | 1.37 | 1.23 | 1.5 | 1.65 | 1.43 | -4.48 | 0.55 | 2.19 | 5.75 | 2.78
9 | COC(=O)c1cncc(/C=C/c2c(C)cc(O)cc2C)c1 | 1.01 | 0.52 | 1.09 | 1.16 | 1.47 | 1.17 | 7.47 | 9.38 | 3.31 | 3.95
10 | COc1cccc(-n2ncc3c(N/N=C/c4ccc(S(C)(=O)=O)cc4)ncnc32)c1 | -3.17 | -2.91 | -3.17 | -2.73 | -8.29 | -3.66 | 1.17 | -1.78 | -0.35 | 0.56
11 | [O-][S+]1CCN(Cc2ccc(-c3ccc4ncnc(Nc5ccc(OCc6ccccc6)c(Cl)c5)c4c3)o2)CC1 | 0.1 | -0.3 | 0.29 | 1.29 | 0.15 | 2.06 | -0.03 | 1.12 | 7.76 | -2.22
12 | Cc1cc(-c2ccccn2)cc(C)c1/C=C/c1cncc(-c2nn[nH]n2)c1 | 1.14 | 0.85 | 0.53 | 1.57 | 2.14 | 2.17 | 5.67 | 1.26 | 9.3 | 7.66
13 | NC(=O)c1cccc(Nc2nccc(Nc3cccc(F)c3)n2)c1 | 0.22 | -0.29 | 0.22 | 0.58 | 0.47 | 3.46 | 2.83 | 0.77 | 4.02 | 2.39
14 | CN(c1ccc(NC(=O)Nc2ccc(OC(F)(F)F)cc2)cc1)c1ccnc(Nc2cccc(S(N)(=O)=O)c2)n1 | 0.77 | 0.88 | 0.51 | 1.22 | 0.16 | 2.79 | -5.14 | -2.97 | 3.47 | -1.66
15 | CC(C)c1ccc(Nc2nccc(-c3cnn4ncccc34)n2)cc1 | 0.38 | 0.64 | 1.28 | 1.13 | 1.09 | 1.51 | 4.74 | 3.14 | 2.17 | 3.19
16 | COc1ccc2ncnc(Nc3ccc(OCc4ccccc4)cc3)c2c1 | 0.35 | -0.14 | 0.26 | 0.34 | 0.84 | 1.52 | 1.69 | 5.27 | 2.31 | 6.57
17 | Cc1cc(Cl)cc2c1NC(=O)C2=NNc1ccc(S(N)(=O)=O)cc1 | 0.38 | 0.03 | 0.6 | 1.11 | 0.3 | 0.71 | 7.71 | 11 | 5.48 | 13.2
